# Results published in PubChem BioAssay.
# Several values for one entry are separate records, joined by “and”; a condition that tells them apart may be missing. Identical values can stand only once. A number with no mark means an inactive call. Activity calls are given as the source filed them.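 The calls were made as follows: active = thallium flux through the channel raised or lowered by more than 3 SD from vehicle-only wells, actives on both sides; inactive = the rest.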
# Test system: F380Y/beta1
# Assay: modulators of BK channel variants, profiling panel, selectivity assay, cell-based, U2OS BacMam, thallium flux, beta subunits (AID 1259406);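 also: initial slope of Thallos dye fluorescence rise after thallium is added; log ratio against the mean of 0.3% DMSO vehicle wells on the same plate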
# Conditions: at 30 µM
row,Compound,log fold change Tl+ flux
1,O=C(CCNNC(=O)c1ccncc1)NCc1ccccc1,0.00246
2,O=C(O)CCNC(=O)c1ccc(N=Nc2ccc(O)c(C(=O)O)c2)cc1,-0.0255
3,Cc1cccc(C)c1OCC(C)N (stereo not given),0.0282
4,CCOC(=O)c1ncn2c1CN(C)C(=O)c1cc(F)ccc1-2,-0.00468
5,CC(c1cc2ccccc2s1)N(O)C(N)=O (stereo not given),0.00537
6,CCC(=O)O[C@]1(C(=O)SCF)[C@H](C)C[C@H]2[C@@H]3C[C@H](F)C4=CC(=O)C=C[C@]4(C)[C@@]3(F)[C@@H](O)C[C@@]21C,-0.0132
7,Cc1[nH]cnc1CN1CCc2c(c3ccccc3n2C)C1=O,0.0327
8,Cc1cn([C@H]2C=C[C@@H](CO)O2)c(=O)[nH]c1=O,0.0156 and 0.0441
9,CCN1CCCC1CNC(=O)c1cc(S(=O)(=O)CC)c(N)cc1OC (stereo not given),0.016
10,O=C(NCCN1CCOCC1)c1ccc(Cl)cc1,-0.0206
11,CN(C)CC/C=C1/c2ccccc2COc2ccc(CC(=O)O)cc21,0.0119
12,C#C[C@]1(O)CC[C@H]2[C@@H]3[C@H](C)CC4=C(CCC(=O)C4)[C@H]3CC[C@@]21C,0.123 (active)
13,COc1ccccc1OCC(O)CN1CCN(CC(=O)Nc2c(C)cccc2C)CC1 (stereo not given),0.0232
14,NS(=O)(=O)Cc1noc2ccccc12,-0.0156
15,NC(=O)OCC(COC(N)=O)c1ccccc1,-0.0115
16,COC(=O)C1=C(C)NC(C)=C(C(=O)O[C@@H]2CCCN(Cc3ccccc3)C2)[C@@H]1c1cccc([N+](=O)[O-])c1,-0.000881
17,Cn1c(NCCN(CCO)CCCc2ccc([N+](=O)[O-])cc2)cc(=O)n(C)c1=O,-0.0554
18,O=C(O)/C=C/c1ccc(Cn2ccnc2)cc1,0.0144
19,CCOC(=O)[C@H](CCc1ccccc1)N[C@@H](C)C(=O)N1[C@H](C(=O)O)C[C@@H]2CCC[C@@H]21,-0.00638 and 0.058
20,CCN(CC)CC1CCCCN1CC(=O)N1c2ccccc2C(=O)Nc2cccnc21 (stereo not given),0.0276
21,CC(C)(O)c1ccccc1CC[C@@H](SCC1(CC(=O)O)CC1)c1cccc(/C=C/c2ccc3ccc(Cl)cc3n2)c1,0.853 (active)
22,CC1(C)O[C@@H]2C[C@H]3[C@@H]4C[C@H](F)C5=CC(=O)C=C[C@]5(C)[C@@]4(F)[C@@H](O)C[C@]3(C)[C@]2(C(=O)CO)O1,0.211 (active)
23,CCCN1CCCC[C@H]1C(=O)Nc1c(C)cccc1C,0.0176
24,C[C@@H]1C[C@H]2[C@@H]3C[C@H](F)C4=CC(=O)C(Cl)=C[C@]4(C)[C@@]3(F)[C@@H](O)C[C@]2(C)[C@@]1(O)C(=O)CO,0.0734
25,CN1CCN(C2=Nc3cc(F)ccc3Cc3ccccc32)CC1,0.0457
26,COc1cc(C(=O)NS(=O)(=O)c2ccccc2C)ccc1Cc1cn(C)c2ccc(NC(=O)OC3CCCC3)cc12,0.461 (active)
27,CCOc1cc(CC(=O)N[C@@H](CC(C)C)c2ccccc2N2CCCCC2)ccc1C(=O)O,0.45 (active)
28,COc1cc(C(=O)NC2CCCNC2)cc(OC)c1OC (stereo not given),-0.0621
29,CC(=O)Oc1ccccc1C(=O)Nc1ncc([N+](=O)[O-])s1,0.0346
30,CCOc1cc(N)c(Cl)cc1C(=O)NCC1CN(Cc2ccc(F)cc2)CCO1 (stereo not given),0.0819
